Data taken from PubChem BioAssay.
Results filed as inconclusive are left out. Activity calls are given as the source filed them. Unless noted, no rule for the calls is given here.

Legend:
[1] = yeast TOR pathway RPL19A-GFP modulators, primary screen, cell-based, S. cerevisiae, multiplex flow cytometry (AID 1862; in the data active = percent of DMSO control GFP below about 86%;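 also: lower values mimic rapamycin by blocking the RPL19A rise seen in DMSO cells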); details: S. cerevisiae RPL19A-GFP strain, flow cytometry fluorescence, 3 h; at 10 µM; stronger effect = lower value
[2] = modulators of MEP2-GFP levels in yeast, primary screen, S. cerevisiae, multiplex flow cytometry (AID 1867;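 active = GFP response, as percent of the DMSO control, above the screen-wide mean plus 3 SD, about 139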;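 also: median GFP channel fluorescence of barcode-gated MEP2-GFP cells measured by flow cytometry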); details: S. cerevisiae MEP2-GFP strain, 3 h, at 10 µM, stronger effect = higher value
[3] = modulators of CIT2-GFP expression in yeast, primary screen, S. cerevisiae, GFP fusion, multiplex flow cytometry (AID 1870;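 active = percent response above a set limit, the screen-wide mean plus 3 SD, cut at about 130% in these data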;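 also: barcoded CIT2-GFP strain pooled with four other GFP strains with rapamycin as positive control; median GFP fluorescence per well over plate mean of DMSO wells so 100% = DMSO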); details: 3 h, at 10 µM, stronger effect = higher value
[4] = modulators of LAP4-GFP expression in yeast, primary screen, S. cerevisiae, multiplex flow cytometry (AID 1873;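 active = GFP signal, as percent of the solvent control, above the screen mean plus 3 SD, about 149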); details: 3 h, at 10 µM, stronger effect = higher value
[5] = modulators of AGP1-GFP expression in yeast TOR pathway, primary screen, cell-based, multiplex flow cytometry, S. cerevisiae (AID 1887;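 active = GFP signal above the screen-wide mean plus 3 SD, that is over about 124.5% of the solvent control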;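 also: AGP1-GFP fusion strain of S. cerevisiae within a five-strain barcoded multiplex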); details: 3 h, at 10 µM, stronger effect = higher value
[6] = inhibitors of CD8+ T cell-vesicle binding, pilot screen, LFA-1/ICAM-1 modulator project, MLPCN validation set, flow cytometry (AID 2523;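 active = response below a set limit, under 55% cells CD8-positive and vesicle-bound, and CD8 cells' 90th-percentile brightness under 279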;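 as to vesicle binding response: mean PE anti-B7-1 fluorescence of CD8+ cells relative to row control; 100% = QL9-loaded vesicles with DMSO vehicle in the same plate row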); details: 2C mouse CD8+ T cells, at 7 µM, stronger effect = lower value; double positive events: measured here: CD8+/vesicle+ event percentage
[7] = molecular target: Integrin beta-1 (Homo sapiens) + Integrin alpha-4 (Homo sapiens) (UniProt P13612+P05556); assay: inhibition of HUTS-21 binding to VLA-4, pilot screen, VLA-4 allosteric modulator project, U937 cells, HUTS-21 mAb, flow cytometry, validation set (AID 2674;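 active = inhibition above 50%, about 3 SD of the validation set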;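 also: antibody binding induced by the VLA-4 ligand LDV present at three times its Kd; 0% = LDV ligand with antibody and no compound and 100% = antibody without LDV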); details: HUTS-21 LIBS mAb binding, at 6.7 µM, stronger effect = higher value
Integrin beta-1 (Homo sapiens) + Integrin alpha-4 (Homo sapiens), sequence (P05556 whole entry, looked up): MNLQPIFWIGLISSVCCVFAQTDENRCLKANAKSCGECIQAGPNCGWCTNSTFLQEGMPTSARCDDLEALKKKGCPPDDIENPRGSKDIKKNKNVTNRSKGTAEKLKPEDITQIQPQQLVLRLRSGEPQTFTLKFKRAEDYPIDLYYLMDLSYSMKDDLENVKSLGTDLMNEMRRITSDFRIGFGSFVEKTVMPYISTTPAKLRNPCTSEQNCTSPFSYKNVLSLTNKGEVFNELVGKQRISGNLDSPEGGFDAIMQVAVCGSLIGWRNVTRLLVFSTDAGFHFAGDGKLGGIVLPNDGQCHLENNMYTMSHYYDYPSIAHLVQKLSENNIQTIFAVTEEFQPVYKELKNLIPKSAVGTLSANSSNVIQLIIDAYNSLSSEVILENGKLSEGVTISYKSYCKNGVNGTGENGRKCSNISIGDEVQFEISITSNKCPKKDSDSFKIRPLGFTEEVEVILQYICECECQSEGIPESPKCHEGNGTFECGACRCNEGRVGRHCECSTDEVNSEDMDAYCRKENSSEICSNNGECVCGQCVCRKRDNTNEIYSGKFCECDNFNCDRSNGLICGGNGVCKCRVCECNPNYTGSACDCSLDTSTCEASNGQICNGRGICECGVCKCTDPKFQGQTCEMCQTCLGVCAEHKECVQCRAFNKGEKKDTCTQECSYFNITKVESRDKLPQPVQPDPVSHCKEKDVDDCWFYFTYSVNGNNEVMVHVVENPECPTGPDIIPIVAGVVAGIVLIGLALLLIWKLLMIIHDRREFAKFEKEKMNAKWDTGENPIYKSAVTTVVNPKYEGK
Integrin beta-1 (Homo sapiens) + Integrin alpha-4 (Homo sapiens), sequence (P13612 whole entry, looked up): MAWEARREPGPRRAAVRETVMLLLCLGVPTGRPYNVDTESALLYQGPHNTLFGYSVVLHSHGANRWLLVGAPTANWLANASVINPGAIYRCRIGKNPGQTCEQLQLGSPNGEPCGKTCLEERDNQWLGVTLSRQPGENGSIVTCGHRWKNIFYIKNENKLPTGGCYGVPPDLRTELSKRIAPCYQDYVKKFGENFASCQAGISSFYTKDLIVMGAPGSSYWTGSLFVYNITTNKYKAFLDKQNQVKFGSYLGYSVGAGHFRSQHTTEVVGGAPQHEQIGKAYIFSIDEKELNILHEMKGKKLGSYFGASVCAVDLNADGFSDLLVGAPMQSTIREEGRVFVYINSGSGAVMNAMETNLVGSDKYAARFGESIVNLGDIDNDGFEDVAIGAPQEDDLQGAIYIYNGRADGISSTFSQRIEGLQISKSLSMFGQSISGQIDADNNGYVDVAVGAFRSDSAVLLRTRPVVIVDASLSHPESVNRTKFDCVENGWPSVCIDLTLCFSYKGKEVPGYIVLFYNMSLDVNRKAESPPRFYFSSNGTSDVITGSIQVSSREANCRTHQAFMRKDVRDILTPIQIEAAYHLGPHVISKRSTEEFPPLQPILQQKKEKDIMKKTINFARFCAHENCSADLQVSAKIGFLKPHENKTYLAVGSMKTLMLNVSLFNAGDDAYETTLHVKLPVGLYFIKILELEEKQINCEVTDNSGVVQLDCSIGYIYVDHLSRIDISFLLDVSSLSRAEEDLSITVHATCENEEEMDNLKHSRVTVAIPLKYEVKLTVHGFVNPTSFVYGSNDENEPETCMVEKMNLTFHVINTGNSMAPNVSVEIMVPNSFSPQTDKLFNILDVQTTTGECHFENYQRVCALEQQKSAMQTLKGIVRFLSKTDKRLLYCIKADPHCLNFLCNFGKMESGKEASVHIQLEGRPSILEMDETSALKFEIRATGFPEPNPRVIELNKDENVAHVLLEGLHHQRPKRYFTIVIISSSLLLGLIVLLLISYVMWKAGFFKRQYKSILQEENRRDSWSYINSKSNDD

[8] = superoxide lowering in aged yeast cells, pilot screen, validation compound set (AID 2706;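 active = superoxide response below 65% of plate, a cut near 3 SD across the whole screen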;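 also: yeast exposed to compound for one week at 30 degrees C before staining; 100% = mean of all compound wells on the same plate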); details: S. cerevisiae aging, superoxide DHE fluorescence; at 10 µM; stronger effect = lower value
[9] = molecular target: Beta-adrenergic receptor kinase 1 (Homo sapiens) (UniProt P25098); assay: GRK2 binders displacing RNA aptamer, biochemical, validation, human GRK2, bead flow cytometry (AID 488806;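 active = aptamer binding inhibition above 30%, about 3 SD of noise from non-fluorescent compounds; inactive = inhibition at or below 30%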); details: bead-bound GRK2, FAM-aptamer displacement, at 10 µM, stronger effect = higher value
[10] = molecular target: Beta-2 adrenergic receptor (Homo sapiens) (UniProt P07550); assay: beta2AR agonists driving receptor internalization, pilot screen, cell-based, FAP fluorogen, flow cytometry, validation set (AID 504459;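 active = percent response above 42, roughly 3 SD of non-fluorescent test compounds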;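 also: agonist-driven loss of surface beta2AR via internalization measured by FAP dye flow cytometry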); details: Am2.2-beta2AR cells, FAP surface receptor flow cytometry; at 10 µM; stronger effect = higher value
Beta-2 adrenergic receptor (Homo sapiens), sequence (P07550 whole entry, looked up): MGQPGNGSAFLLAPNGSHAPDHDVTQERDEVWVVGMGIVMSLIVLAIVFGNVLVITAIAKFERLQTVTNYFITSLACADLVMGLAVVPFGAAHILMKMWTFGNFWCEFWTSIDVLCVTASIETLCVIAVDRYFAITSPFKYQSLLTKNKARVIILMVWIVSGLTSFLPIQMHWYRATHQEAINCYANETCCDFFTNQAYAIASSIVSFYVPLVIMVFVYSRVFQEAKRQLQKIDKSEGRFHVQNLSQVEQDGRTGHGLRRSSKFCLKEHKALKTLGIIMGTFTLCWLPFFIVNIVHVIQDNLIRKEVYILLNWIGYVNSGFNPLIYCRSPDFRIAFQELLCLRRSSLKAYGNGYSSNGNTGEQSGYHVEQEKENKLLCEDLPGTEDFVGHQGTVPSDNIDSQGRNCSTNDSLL

[11] = molecular target: AP-2 complex subunit beta (Homo sapiens) (UniProt P63010); assay: inhibitors of arrestin peptide binding to AP2, pilot screen, biochemical, validation set, GST-AP2 beads, flow cytometry (AID 504541;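 active = inhibition above 54%, about 3 SD of non-fluorescent compounds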;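 also: AP2 carries R879A mutation and is captured from E. coli lysate; bead-bound FITC arrestin peptide fluorescence measuring arrestin peptide binding to AP2; 0% = DMSO wells and 100% = excess unlabeled arrestin peptide control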); details: FITC arrestin peptide, at 10 µM, stronger effect = higher value
AP-2 complex subunit beta (Homo sapiens), sequence (P63010 whole entry, looked up, one chain of several): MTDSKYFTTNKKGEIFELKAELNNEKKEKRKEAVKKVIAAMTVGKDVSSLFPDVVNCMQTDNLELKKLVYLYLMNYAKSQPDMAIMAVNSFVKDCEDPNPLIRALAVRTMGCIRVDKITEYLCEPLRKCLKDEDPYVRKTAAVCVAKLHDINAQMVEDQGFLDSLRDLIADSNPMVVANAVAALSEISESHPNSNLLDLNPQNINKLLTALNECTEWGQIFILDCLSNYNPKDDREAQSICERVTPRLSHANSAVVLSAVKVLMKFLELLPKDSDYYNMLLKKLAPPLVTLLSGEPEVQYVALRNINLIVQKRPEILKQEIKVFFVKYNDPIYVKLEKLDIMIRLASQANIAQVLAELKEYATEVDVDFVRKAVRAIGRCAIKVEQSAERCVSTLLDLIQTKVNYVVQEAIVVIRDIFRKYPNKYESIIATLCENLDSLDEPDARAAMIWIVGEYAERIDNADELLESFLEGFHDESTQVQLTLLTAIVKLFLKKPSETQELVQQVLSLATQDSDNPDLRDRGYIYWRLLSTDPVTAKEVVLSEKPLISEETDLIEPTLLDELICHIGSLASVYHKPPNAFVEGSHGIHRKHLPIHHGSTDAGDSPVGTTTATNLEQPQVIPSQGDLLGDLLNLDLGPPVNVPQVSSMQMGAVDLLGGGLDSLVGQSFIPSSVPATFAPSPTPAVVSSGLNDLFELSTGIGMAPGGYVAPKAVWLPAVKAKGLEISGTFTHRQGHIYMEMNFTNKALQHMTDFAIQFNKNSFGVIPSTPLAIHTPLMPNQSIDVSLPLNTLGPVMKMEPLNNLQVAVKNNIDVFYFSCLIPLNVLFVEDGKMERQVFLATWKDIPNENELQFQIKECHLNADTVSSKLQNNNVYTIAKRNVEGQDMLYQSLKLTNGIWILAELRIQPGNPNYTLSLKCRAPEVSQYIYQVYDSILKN

[12] = yeast V-ATPase proton transport modulators, S. cerevisiae, pHLuorin, HTS validation (AID 504600; in the data active = response above about 15%;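 also: plate controls were DMSO for no effect and reference compound for full effect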); details: S. cerevisiae pHLuorin cytosolic pH, at 10 µM, stronger effect = higher value
[13] = tested on: anti-desmoglein-3 scFv antibody binding to human DSG3; assay: inhibitors of anti-DSG3 scFv binding to DSG3, pilot screen, biochemical, validation compound set, bead-based, flow cytometry (AID 588368;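 active = binding below the plate cutoff, the plate median minus 3 SD, with a reading above zero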;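 also: signal is the median channel fluorescence of bead-bound GFP antibody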); details: Protein G beads, DSG3-Fc, scFv-GFP binding, at 10 µM, stronger effect = lower value
[14] = tested on: Botulinum neurotoxin type F light chain protease (Clostridium botulinum); assay: Botulinum neurotoxin type F light chain protease inhibition, multiplex microsphere flow cytometry, validation set (AID 588459); details: multiplex microsphere protease substrate cleavage assay, at 10 µM, stronger effect = higher value
[15] = molecular target: Botulinum neurotoxin type A (Clostridium botulinum) (UniProt P0DPI0); assay: BoNT/A light chain protease inhibitors, biochemical, multiplex microsphere flow cytometry, validation set (AID 588460); details: at 10 µM, stronger effect = higher value
Botulinum neurotoxin type A (Clostridium botulinum), sequence (P0DPI0 whole entry, looked up): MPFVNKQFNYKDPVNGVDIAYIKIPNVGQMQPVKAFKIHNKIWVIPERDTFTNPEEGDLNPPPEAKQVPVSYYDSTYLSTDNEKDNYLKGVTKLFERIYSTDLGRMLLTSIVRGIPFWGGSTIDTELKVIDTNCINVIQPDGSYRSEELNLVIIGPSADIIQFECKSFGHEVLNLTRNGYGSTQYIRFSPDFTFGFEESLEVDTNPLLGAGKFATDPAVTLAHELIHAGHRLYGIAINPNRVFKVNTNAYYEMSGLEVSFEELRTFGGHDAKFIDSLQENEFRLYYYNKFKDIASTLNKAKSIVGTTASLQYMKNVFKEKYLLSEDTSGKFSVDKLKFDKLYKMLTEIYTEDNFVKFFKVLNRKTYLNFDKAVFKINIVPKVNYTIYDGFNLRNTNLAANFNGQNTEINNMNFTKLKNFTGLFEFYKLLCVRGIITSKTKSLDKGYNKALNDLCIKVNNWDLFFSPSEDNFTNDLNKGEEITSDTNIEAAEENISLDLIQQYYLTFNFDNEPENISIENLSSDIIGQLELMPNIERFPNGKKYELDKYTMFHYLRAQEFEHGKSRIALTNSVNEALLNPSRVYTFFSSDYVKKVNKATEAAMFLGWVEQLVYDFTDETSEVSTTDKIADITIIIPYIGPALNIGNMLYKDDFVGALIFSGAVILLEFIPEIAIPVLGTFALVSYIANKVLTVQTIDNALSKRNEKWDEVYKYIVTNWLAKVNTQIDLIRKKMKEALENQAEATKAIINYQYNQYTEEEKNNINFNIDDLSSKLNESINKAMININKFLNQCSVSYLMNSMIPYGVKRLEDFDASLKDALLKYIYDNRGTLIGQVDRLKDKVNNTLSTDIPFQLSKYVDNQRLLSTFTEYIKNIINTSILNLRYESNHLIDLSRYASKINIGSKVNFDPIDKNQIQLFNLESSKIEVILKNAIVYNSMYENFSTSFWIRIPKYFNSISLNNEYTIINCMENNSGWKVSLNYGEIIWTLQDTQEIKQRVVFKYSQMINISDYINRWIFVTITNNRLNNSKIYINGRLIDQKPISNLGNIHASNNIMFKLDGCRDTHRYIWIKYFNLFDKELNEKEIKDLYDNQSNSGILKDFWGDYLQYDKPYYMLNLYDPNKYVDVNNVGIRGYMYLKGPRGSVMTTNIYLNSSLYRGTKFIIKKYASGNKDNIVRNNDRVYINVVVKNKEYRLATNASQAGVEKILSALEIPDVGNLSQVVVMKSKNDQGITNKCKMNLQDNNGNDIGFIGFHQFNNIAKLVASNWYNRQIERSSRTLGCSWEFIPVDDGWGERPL

[16] = molecular target: Lethal factor (Bacillus anthracis) (UniProt P15917); assay: Lethal factor protease inhibitors, Bacillus anthracis, multiplex microsphere cleavage assay, validation set (AID 588461); details: flow cytometry, at 10 µM, stronger effect = higher value
[17] = inhibitors of fungal efflux pumps CDR1, CDR2, MDR1, pilot screen, validation compound set, multiplex, phenotypic (AID 588506;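 active = efflux inhibition above 0.42, the validation set average plus 4 SD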;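 also: Nile Red retained in cells so higher fluorescence means more efflux inhibition; 0 = negative control wells and 1 = enniatin B 25 µM full block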); details: S. cerevisiae pump-expressing triplex, Nile Red efflux flow cytometry; at 10 µM; stronger effect = higher value
[18] = molecular target: ATP-binding cassette sub-family B member 6 (Homo sapiens) (UniProt Q9NP58); assay: ABCB6 transporter inhibitors, pilot screen, K562-ABCB6 cells, flow cytometry, validation set (AID 588550;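 active = inhibition above the screen-wide mean plus 3 SD, about 51%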;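 also: 0% = DMSO wells and 100% = benzethonium chloride 70 µM positive control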); details: K562-ABCB6 porphyrin accumulation, 1 h, at 10 µM, stronger effect = higher value
[19] = promoters of myeloid differentiation in arrested cells, primary screen, cell-based, GFP/MAC1 double positive, flow cytometry, validation set (AID 588685;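 active = differentiation response of at least 50%, scaled between solvent and reference control, from cells with both markers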;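 also: compound exposure lasts four days before antibody staining and flow analysis; 0% = DMSO wells and 100% = 5 µM fulvestrant positive control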); details: ER-HoxA9 marrow cells, stronger effect = higher value

[N-]=[N+]=CC(=O)OC[C@H](N)C(=O)O
inactive: percent of DMSO control GFP [1] 102% | GFP response vs DMSO [2] 102% | percent response of DMSO control [3] 100% | GFP response vs DMSO [4] 109% | GFP response, % of DMSO [5] 110% | vesicle binding response [6] 133% | inhibition [7] 12.5% | superoxide response (% of plate) [8] 97.4% | aptamer binding inhibition [9] 5% | response [10] -13% | inhibition [11] 4.06% | response [12] 2.12% | binding (% of control) [13] 92.8% | inhibition [14] 2.7% | inhibition [15] 1.2% | inhibition [16] 2.3% | efflux inhibition (fraction of control) [17] -0.13 | inhibition [18] 5% | differentiation response [19] 0.92%
64.4%: double positive events [6]

NNC(=O)c1ccc(Cl)cc1
inactive: percent of DMSO control GFP [1] 102% | GFP response vs DMSO [2] 103% | percent response of DMSO control [3] 104% | GFP response vs DMSO [4] 102% | GFP response, % of DMSO [5] 102% | vesicle binding response [6] 114% | inhibition [7] 0.25% | superoxide response (% of plate) [8] 88.1% | aptamer binding inhibition [9] -2% | response [10] 7.16% | inhibition [11] 3.28% | response [12] 3.19% | binding (% of control) [13] 98.7% | inhibition [14] -1.9% | inhibition [15] 0.4% | inhibition [16] 6.8% | efflux inhibition (fraction of control) [17] -0.36 | inhibition [18] -3% | differentiation response [19] 2.74%
56.2%: double positive events [6]

C[C@@]1(CO)[C@H](O)CC[C@@]2(C)[C@H]1CC[C@H]1C[C@@H]3C[C@@]12CC[C@]3(O)CO
inactive: percent of DMSO control GFP [1] 105% | GFP response vs DMSO [2] 106% | percent response of DMSO control [3] 102% | GFP response vs DMSO [4] 103% | GFP response, % of DMSO [5] 99.3% | vesicle binding response [6] 225% | inhibition [7] 17.7% | superoxide response (% of plate) [8] 102% | aptamer binding inhibition [9] 0% | response [10] 0.18% | response [12] 3.03% | binding (% of control) [13] 100% | inhibition [14] 4.1% | inhibition [15] 1% | inhibition [16] -0.5% | efflux inhibition (fraction of control) [17] -0.04 | inhibition [18] 6% | differentiation response [19] -1.65%
active: inhibition [11] 54.5%
62.9%: double positive events [6]

O=c1[nH]c(=S)n(-c2ccccc2)c(O)c1/C=N/N1CCCCC1c1cccnc1 (stereo not given)
inactive: percent of DMSO control GFP [1] 101% | GFP response vs DMSO [2] 100% | percent response of DMSO control [3] 90.8% | GFP response vs DMSO [4] 84.8% | GFP response, % of DMSO [5] 93% | vesicle binding response [6] 885% | inhibition [7] -37.8% | superoxide response (% of plate) [8] 100% | aptamer binding inhibition [9] 4% | response [10] 0.69% | inhibition [11] 1.04% | response [12] 4.77% | binding (% of control) [13] 100% | inhibition [14] -0.8% | inhibition [15] 0.8% | inhibition [16] -6.8% | efflux inhibition (fraction of control) [17] -0.04 | inhibition [18] 0% | differentiation response [19] 4.15%
64%: double positive events [6]

COc1cc2c3cc1Oc1cc(ccc1O)C[C@@H]1c4c(cc(OC)c(O)c4Oc4ccc(cc4)C[C@H]3N(C)CC2)CCN1C
inactive: percent of DMSO control GFP [1] 88.2% | GFP response vs DMSO [2] 125% | percent response of DMSO control [3] 107% | GFP response vs DMSO [4] 81.4% | GFP response, % of DMSO [5] 90.5% | vesicle binding response [6] 214% | inhibition [7] 7.43% | superoxide response (% of plate) [8] 92.4% | aptamer binding inhibition [9] 2% | response [10] 17.5% | inhibition [11] 19.2% | response [12] 1.91% | binding (% of control) [13] 105% | inhibition [14] -3.1% | inhibition [15] -3% | inhibition [16] -7.1% | efflux inhibition (fraction of control) [17] 0.05 | inhibition [18] 10% | differentiation response [19] -3.28%
56.5%: double positive events [6]

Cc1cc(OCc2cc(C(=O)O)oc2C)c2c3c(c(=O)oc2c1)CCCC3
inactive: percent of DMSO control GFP [1] 104% | GFP response vs DMSO [2] 97.2% | percent response of DMSO control [3] 114% | GFP response vs DMSO [4] 96.6% | GFP response, % of DMSO [5] 101% | vesicle binding response [6] 282% | inhibition [7] 7.85% | superoxide response (% of plate) [8] 90.3% | aptamer binding inhibition [9] 4% | response [10] -5.78% | inhibition [11] -4.24% | response [12] -0.71% | binding (% of control) [13] 97.1% | inhibition [14] -2% | inhibition [15] -0.5% | inhibition [16] -8.8% | efflux inhibition (fraction of control) [17] -0.01 | inhibition [18] 6% | differentiation response [19] 6.11%
66.4%: double positive events [6]

CCOc1ccc(N2C(=O)NC(=O)/C(=C\c3cc(OC)c(OC)cc3[N+](=O)[O-])C2=O)cc1
inactive: percent of DMSO control GFP [1] 102% | GFP response vs DMSO [2] 97.7% | percent response of DMSO control [3] 109% | GFP response vs DMSO [4] 89.3% | GFP response, % of DMSO [5] 103% | vesicle binding response [6] 144% | inhibition [7] -7.79% | superoxide response (% of plate) [8] 107% | aptamer binding inhibition [9] 0% | response [10] 7.81% | inhibition [11] 7.81% | response [12] -4.04% | binding (% of control) [13] 97.9% | inhibition [14] -3.1% | inhibition [15] -0.2% | inhibition [16] 4.2% | efflux inhibition (fraction of control) [17] -0.15 | inhibition [18] -11% | differentiation response [19] 17.4%
60.3%: double positive events [6]

O=c1c2ccccc2nc(/C=C/c2ccc3c(c2)OCO3)n1-c1ccccc1
inactive: percent of DMSO control GFP [1] 102% | GFP response vs DMSO [2] 105% | percent response of DMSO control [3] 100% | GFP response vs DMSO [4] 110% | GFP response, % of DMSO [5] 98.9% | vesicle binding response [6] 140% | inhibition [7] 1.44% | superoxide response (% of plate) [8] 90.1% | aptamer binding inhibition [9] 4% | response [10] -4.14% | inhibition [11] -1.43% | response [12] -7.21% | binding (% of control) [13] 106% | inhibition [14] -0.7% | inhibition [15] 0.6% | inhibition [16] -5% | efflux inhibition (fraction of control) [17] 0.33 | inhibition [18] 0% | differentiation response [19] 7.82%
59.9%: double positive events [6]
